The sequences below were run against CASP8 (assay: pooled miR-30 sensor sort-seq; sequence = guide strand). Settings: shRNA.
Sequence TTCATAGTTCACTTCAGTCAGG has a sensor-assay potency score (higher = more potent) of -0.715. Sequence TAATGATTTAAAATAATCCAAG has a sensor-assay potency score (higher = more potent) of -1.15. TTTTGCAAAATTGTGATTGTTG gave a sensor-assay potency score (higher = more potent) of 0.0045. TTTCTTGTCATCCTTGTTGCTT was tested, and the sensor-assay potency score (higher = more potent) was -0.189. With TAACCTGCCTAACTCCACGTGC the sensor-assay potency score (higher = more potent) was -0.566. With TTACTTTCAATAACCACCCTGG the sensor-assay potency score (higher = more potent) was 0.486. Sequence ATAGTCGTTGATTATCTTCAGC has a sensor-assay potency score (higher = more potent) of -0.538. TTGAGGTGATGATAAATCCATT showed a sensor-assay potency score (higher = more potent) of -0.92. In the case of TTCTTCTGAAATCTGATAGAGC, the sensor-assay potency score (higher = more potent) was -0.601. In the case of TAGATTTGCTCTACTGTGCAGT, the sensor-assay potency score (higher = more potent) was 0.44. In the case of ATAGATAACAATCTGAATCATA, the sensor-assay potency score (higher = more potent) was -0.657. For TACTGTGCAGTCATCGTGGGGC, the sensor-assay potency score (higher = more potent) was 0.503. Work on TTCTGAAATCTGATAGAGCATG yielded a sensor-assay potency score (higher = more potent) of -1.4. Sequence TTCATAGTCGTTGATTATCTTC has a sensor-assay potency score (higher = more potent) of -0.794. TAATAGATGATCGACCCTCCGC gave a sensor-assay potency score (higher = more potent) of -0.463. In the case of TTCTTGTCATCCTTGTTGCTTA, the sensor-assay potency score (higher = more potent) was -0.496.

Reference: the OligoGym collection
